# Screening results from PubChem.
# Hits are enriched below; roughly 2.3% of the tested compounds scored in any of these assays.
# JMJD2E inh = qHTS Assay for Inhibitors of Human Jumonji Domain Containing 2E (JMJD2E) | Potency, µM (doses to about 57.1 µM), without a hit: at the highest dose activity change, negative = inhibition, actives largely listed as inhibitors | JMJD2E catalytic domain, FDH-coupled NADH fluorescence (FDH is formaldehyde dehydrogenase) | 1.6% of 230,000 active | Lysine-specific demethylase 4E (Homo sapiens), B2RXH2; active = well fitted inhibition curve with a large enough effect, not every such curve was filed as active; inconclusive = small, poorly fitted or top-dose-only effect, or another doubt; inactive = no such curve, though single readings can be large or run the other way;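 also: potency is read from the fitted curve at half-maximal effect; 0% = wells with enzyme and -100% = buffer wells without enzyme; nearly all actives have a fitted effect of over 50% in size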
# Target sequence (B2RXH2 1-337 limits assumed): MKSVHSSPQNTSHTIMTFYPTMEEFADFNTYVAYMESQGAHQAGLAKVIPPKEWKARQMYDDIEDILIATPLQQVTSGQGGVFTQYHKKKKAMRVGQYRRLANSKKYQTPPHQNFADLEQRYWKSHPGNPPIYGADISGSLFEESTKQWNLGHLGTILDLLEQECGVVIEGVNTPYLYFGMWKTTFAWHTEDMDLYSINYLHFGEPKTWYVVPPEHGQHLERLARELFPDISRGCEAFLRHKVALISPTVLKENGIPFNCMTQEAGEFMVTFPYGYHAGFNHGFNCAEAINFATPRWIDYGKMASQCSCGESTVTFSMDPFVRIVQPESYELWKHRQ
# RGS12 GoLoco inh-1 = qHTS Assay for Inhibitors of RGS12 GoLoco Motif Activity (Red Fluorophore); Guanine nucleotide-binding protein G(i) subunit alpha-1 (Homo sapiens), P63096; Gai1:RGS12 GoLoco peptide FP, rhodamine, 10 min; Potency, µM (series often up to 61.6 µM), for the others: at the top dose activity, negative = inhibition, most hits filed as inhibitors; 0.44% of 230,000 active; AID 880, 2007; active = well fitted inhibition curve with a large enough effect, not every such curve was filed as active; inactive = no such curve, though single readings can be large or run the other way; also: potency is read from the fitted curve at half-maximal effect; % is scaled to controls: 0 for no effect and ±100 for the full control effect; nearly all actives have a fitted effect of over 30% in size
# Target sequence (P63096 whole entry, looked up): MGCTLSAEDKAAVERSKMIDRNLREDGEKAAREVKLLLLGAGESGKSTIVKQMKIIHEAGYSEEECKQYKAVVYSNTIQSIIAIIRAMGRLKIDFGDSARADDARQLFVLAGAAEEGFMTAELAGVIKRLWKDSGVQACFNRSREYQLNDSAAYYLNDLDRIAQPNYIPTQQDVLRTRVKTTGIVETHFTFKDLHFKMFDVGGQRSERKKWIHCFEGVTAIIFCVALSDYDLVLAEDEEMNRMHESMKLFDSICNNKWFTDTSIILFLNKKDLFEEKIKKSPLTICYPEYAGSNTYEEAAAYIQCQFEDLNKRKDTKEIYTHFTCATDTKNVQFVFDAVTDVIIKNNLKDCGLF
# HTT ATP protect = qHTS Multiplex Assay to Identify Dual Action Probes in a Cell Model of Huntington: Cytoprotection (ATP) | PC12 HTT-Q103 induced, cytoprotection, ATP luminescence, 40 h | Potency, µM (highest dose often 56.4 µM), without a hit: cytoprotection (ATP increase), actives largely listed as activators | 0.14% of 230,000 active | AID 1471, 2008; also: potency is read from the fitted curve at half-maximal effect; % of control where 0% means no effect; nearly all actives have a fitted effect of over 45% in size
#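 ATP quantification (ATPlite) reports survival of PC12 cells in which tebufenozide, 100 nM final, switches on Htt exon 1 with 103 glutamines linked to GFP; compounds are titrated.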
# FBPA coupling cs = qHTS Assay for Inhibitors of Fructose-1,6-bisphosphate Aldolase from Giardia Lamblia: Coupling assay counterscreen; coupling enzyme system counterscreen, AmpLite Red fluorescence; activity change, negative = inhibition, % at 58.2 µM, hits read low; 0.67% of 290,000 active; AID 2472, 2010; in the data active = activity change below about -30%; also: % is scaled to controls: 0 for no effect and ±100 for the full control effect
#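 First, compound is pin-transferred into glyceraldehyde-3-phosphate coupling-enzyme reagent at 57.5 uM final and held 10 min at RT. Next, substrate, coupling system and AmpLite Red are added. After 20 min RT, fluorescence (525/598 nm) is read.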
# HttQ103 aggreg = qHTS Multiplex Assay to Identify Dual Action Probes in a Cell Model of Huntington: Aggregate Formation (GFP) | PC12 HttQ103-GFP aggregates, Acumen cytometry, 40 h | Potency, µM (top dose mostly 46.1 µM), for the others: at the top dose activity change, negative = inhibition, usual class: inhibitors | 1.1% of 220,000 active | AID 1688, 2009; also: potency is read from the fitted curve at half-maximal effect; % is scaled to controls: 0 for no effect and ±100 for the full control effect; nearly all actives have a fitted effect of over 60% in size
#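 PC12 cells with ecdysone-inducible HTT exon1 Q103-GFP, induced by 100 nM tebufenozide, given compounds in a concentration series. GFP aggregates (1–25 um, 6 SD above background) counted in lysates by laser-scanning cytometry, 488 nm excitation.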
# VDR inhibitor = Inhibitors of the vitamin D receptor (VDR): qHTS; Vitamin D3 receptor (Homo sapiens), P11473; VDR-SRC2-3 peptide fluorescence polarization, 2 h; Potency, µM, inactives show max response, negative = inhibition, actives largely listed as inhibitors; 0.93% of 400,000 active; AID 504847, 2011; also: potency is read from the fitted curve at half-maximal effect; % is scaled to controls: 0 for no effect and ±100 for the full control effect
#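 Two reagent solutions held at 4 deg C in the dark were dispensed, compounds pinned at 23 nl, and the mixture incubated 2 h at room temperature. Read-out: fluorescence polarization of VDR–SRC2-3 peptide binding.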
# RGS12 GoLoco inh-2 = Confirmation qHTS Assay for Inhibitors of RGS12 GoLoco Motif Activity (Red Fluorophore) | Gai1/rhodamine-RGS12 GoLoco peptide fluorescence polarization | shares compounds with RGS12 GoLoco inh-1 | AID 2390, 2010 | Potency, µM (series often up to 57.1 µM), without a hit: at the top dose activity, negative = inhibition, usual class: inhibitors | 50% of 110 active
# Casp1 catalase = Concentration-Response Counterscreen for Redox Active Inhibitors of Caspase-1: Catalase; shares compounds with FBPA coupling cs; caspase-1 Ac-WEHD-AFC fluorescence rate, catalase buffer; Potency, µM (highest dose often 57.5 µM), without a hit: at the top dose activity change, negative = inhibition, most hits filed as inhibitors; 30 tested, under 10 active; AID 888, 2007; active = well fitted inhibition curve with a large enough effect in the main read-out, with a control signal flat; inconclusive = small, poorly fitted or top-dose-only effect, or a change in a side signal; inactive = no such curve, though single readings can be large or run the other way
# CASP1 inh CRC = Confirmation Concentration-Response Assay for Allosteric/Competitive Inhibitors of Caspase-1 | shares compounds with FBPA coupling cs | purified caspase-1, fluorogenic substrate cleavage | Potency, µM (doses to about 57.5 µM), inactives show at the top dose activity change, negative = inhibition, most hits filed as inhibitors | 20% of 60 active; active = well fitted inhibition curve with a large enough effect in the main read-out, with a control signal flat; inconclusive = small, poorly fitted or top-dose-only effect, or a change in a side signal; inactive = no such curve, though single readings can be large or run the other way
# CASP7 inh CRC = Confirmation Concentration-Response Assay for Allosteric/Competitive Inhibitors of Caspase-7; Potency, µM (titrated, usually from 57.5 µM), without a hit: at the highest dose activity change, negative = inhibition, hits mostly inhibitors; 60 tested, under 10 active; recombinant caspase-7, fluorogenic substrate cleavage; shares compounds with FBPA coupling cs; active = well fitted inhibition curve with a large enough effect in the main read-out, with a control signal flat, not every such curve was filed as active; inconclusive = small, poorly fitted or top-dose-only effect, or a change in a side signal; inactive = no such curve, though single readings can be large or run the other way
# CASP7 redox cys = Concentration-Response Counterscreen for Redox Active Inhibitors of Caspase-7: Cysteine; shares compounds with FBPA coupling cs; caspase-7 enzyme with cysteine, fluorogenic substrate, redox counterscreen; Potency, µM (titrated, usually from 57.5 µM), for inactives: at the top dose activity change, negative = inhibition, hits mostly inhibitors; 60 tested, under 10 active; active = well fitted inhibition curve with a large enough effect in the main read-out, with a control signal flat; inconclusive = small, poorly fitted or top-dose-only effect, or a change in a side signal; inactive = no such curve, though single readings can be large or run the other way
# CASP7 redox cat = Concentration-Response Counterscreen for Redox Active Inhibitors of Caspase-7: Catalase; shares compounds with FBPA coupling cs; Caspase-7 Ac-DEVD-AFC fluorescence rate, catalase buffer; Potency, µM (top dose mostly 57.5 µM), for inactives: at the top dose activity, negative = inhibition, most hits filed as inhibitors; 30 tested, under 10 active; active = well fitted inhibition curve with a large enough effect in the main read-out, with a control signal flat; inconclusive = small, poorly fitted or top-dose-only effect, or a change in a side signal; inactive = no such curve, though single readings can be large or run the other way
# CASP1 redox cys = Concentration-Response Counterscreen for Redox Active Inhibitors of Caspase-1: Cysteine; AID 929, 2007; 60 tested, under 10 active; recombinant caspase-1, fluorogenic substrate, cysteine buffer; Potency, µM (top dose mostly 57.5 µM), for inactives: at the top dose activity change, negative = inhibition, actives largely listed as inhibitors; shares compounds with FBPA coupling cs; active = well fitted inhibition curve with a large enough effect in the main read-out, with a control signal flat; inconclusive = small, poorly fitted or top-dose-only effect, or a change in a side signal; inactive = no such curve, though single readings can be large or run the other way
# VDR inh confirm = qHTS for Inhibitors of the vitamin D receptor (VDR): Hit Validation in Primary Screen; shares compounds with VDR inhibitor; VDR-coactivator inhibition assay, qHTS confirmation; Potency, µM, usual class: inhibitors; 89% of 840 active; AID 602199, 2012; also: potency is read from the fitted curve at half-maximal effect
# VDR FP fluor = qHTS for Inhibitors of the vitamin D receptor (VDR): Hit Validation using a Fluorescein Assay; shares compounds with VDR inhibitor; VDR-coactivator binding, fluorescein fluorescence polarization; Potency, µM (titrated, usually from 57.1 µM), without a hit: at the highest dose activity change, negative = inhibition, actives largely listed as inhibitors; 48% of 840 active; AID 602200, 2012; also: potency is read from the fitted curve at half-maximal effect
# VDR bla = qHTS for Inhibitors of the vitamin D receptor (VDR): Hit Validation using a Beta-Lactamase Assay; shares compounds with VDR inhibitor; VDR beta-lactamase reporter cells, FRET ratio; cells co-treated with VDR agonist LG190178; Potency, µM (top dose mostly 46.1 µM), without a hit: at the highest dose activity change, negative = inhibition, actives largely listed as inhibitors; 23% of 840 active; also: potency is read from the fitted curve at half-maximal effect; % is scaled to controls: 0 for no effect and ±100 for the full control effect
# VDR viability = qHTS for Inhibitors of the vitamin D receptor (VDR): Hit Validation using a Cytotoxicity Assay; shares compounds with VDR inhibitor; Potency, µM (titrated, usually from 48.3 µM), without a hit: at the top dose activity change, negative = cytotoxicity, usual class: cytotoxic; cytotoxicity counter-screen, cell viability, qHTS; AID 602204, 2012; 18% of 840 active;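 also: potency is read from the fitted curve at half-maximal effect; plate controls were DMSO for no effect and high-concentration cycloheximide for full effect; nearly all actives have a fitted effect of over 75% in size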
# * hit, by the source's call; ? = inconclusive; · = no result given; ! = not active in a repeat; [ ] = another dose, or the depositor's remark. Unless noted, calls follow the shape of the dose curve; as a rule, active = well fitted curve in the direction sought with a large enough effect; inconclusive = small, poorly fitted or top-dose-only effect, or another doubt; inactive = no such curve, though single readings can be large; an effect the other way counts as inactive or inconclusive.
SMILES,JMJD2E inh,RGS12 GoLoco inh-1,HTT ATP protect,FBPA coupling cs,HttQ103 aggreg,VDR inhibitor,CASP1 inh CRC,CASP7 inh CRC,CASP7 redox cys,CASP1 redox cys,others
O=C1COc2cc(S(=O)(=O)NCc3ccco3)c(Cl)cc2N1,·,·,·,·,·,11.4%,·,·,·,·,
Cc1ccc(CNc2ccc(O)cc2)cc1,11.2µM*,17.8µM*,-2.4%[10 µM],-46.0*,15.8%,20µM*,-13.4%,-5.5%,-8.9%,3.1%,
Fc1ccc(-n2ncc3c(N4CCN(c5ccccc5F)CC4)ncnc32)cc1,·,·,·,·,·,15.2%,·,·,·,·,
Nc1ccc(O)c(C(=O)O)c1,?,3.3%,22.7%,-45.7*,4.0%,44.7µM*!,-18.2%,-35.4%,-36.4%,-1.8%,
CC(C)OC(=O)C1CC(C)(O)C(=O)C(C(=O)OC(C)C)C1c1ccc([N+](=O)[O-])cc1 (stereo unspecified),-4.4%,12.0%,6.6%,1.3,2.9%,-7.3%,·,·,·,·,
COC(=O)c1ccc(NC(=O)CSc2ccccn2)cc1,-0.4%,12.6µM*,-1.4%,-6.0,7.2%,6.4%,·,·,·,·,RGS12 GoLoco inh-2=?
CCOC(=O)CSc1nc2ccccc2c(=O)n1-c1ccc(C(=O)NCCOC)cc1,2.3%,3.4%,13.4%,-1.7,3.4%,12.7%,·,·,·,·,
Nc1c(S(=O)(=O)O)cc(Nc2ccc(Nc3nc(Cl)nc(Nc4ccc(S(=O)(=O)O)cc4)n3)c(S(=O)(=O)O)c2)c2c1C(=O)c1ccccc1C2=O,-1.6%,3.6%,-14.1%[1.9 µM],·,·,?,·,·,·,·,
Cc1nn(C)c(C)c1N1C(=O)c2cccc3c(N)ccc(c23)C1=O,-6.9%,22.4µM*,·,-0.1,?,-5.2%,·,·,·,·,RGS12 GoLoco inh-2=12.6µM*
COc1cc2c(C=O)c3c4c(cc(OC)c(OC)c4c2cc1OC)CCN3C,?,60.4%,-12.3%[1.9 µM],-33.5*,·,-21.5%,12.6µM*,?,-8.5%,?,
Cc1c(NC(=O)CSc2nnc(C(C)N(C)C)n2-c2ccccc2)c(=O)n(-c2ccccc2)n1C (stereo unspecified),·,·,·,·,·,1.8%,·,·,·,·,
Cc1ccc(S(=O)(=O)N2CC(=O)NC(=O)C2)cc1,·,·,·,0.0,·,-2.9%,·,·,·,·,
O=C1C(SCCO)=C(SCCO)C(=O)c2ccccc21,?,3.55µM*!,-101.9%,-55.6*,·,5.62µM*,-44.1%,-17.6%,-13.9%,-7.9%,
CCCCNc1ccc2c3c(cccc13)C(=O)N(CCCC)C2=O,6.4%,14.1µM*,-15.8%[10 µM],-5.7,?,-5.1%,·,·,·,·,RGS12 GoLoco inh-2=14.1µM*
Nc1ccc(N)c(Cl)c1,·,-7.7%,-60.2%,·,·,·,-3.7%,0.8%,-3.0%,4.3%,
CC(=O)[C@@H]1[C@@H]2C(=O)N(c3ccc(F)c(Cl)c3)C(=O)[C@@H]2C2c3ccccc3C=CN21 (stereo partly specified),?,85.9%,-19.0%[0.074 µM],-1.5,6.3%,·,-75.7%,-33.9%,-3.3%,?,Casp1 catalase=?;CASP7 redox cat=-25.3%
COc1ccccc1N1C(=O)C=C(Sc2nc(C)cc(C)n2)C1=O,0.8%,1.41µM*,-7.7%[10 µM],-2.6,5.3%[9.22 µM],?,·,·,·,·,RGS12 GoLoco inh-2=?;VDR inh confirm=2.82*;VDR FP fluor=3.16µM*;VDR bla=20.6µM*;VDR viability=?
CC(=O)n1nc(-c2ccco2)nc1SCc1ccccc1,0.3%,0.7%,-2.0%[10 µM],1.2,0.8%,?,-2.9%,2.4%,-0.9%,7.9%,
CCN(CC)S(=O)(=O)c1ccc(C(=O)Nc2nc3c(Cl)cc(Cl)cc3s2)cc1,·,·,·,·,·,-3.8%,·,·,·,·,
